Here are results for five compounds from PubChem BioAssay (NCI).

This is part of a sample that, as a whole, favours compounds with a hit. Of some 83,000 tested, about 20% had one in any assay.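 Single-concentration screen, 48 h exposure, 96-well plates. Endpoint: percent growth. Below 10 = active.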 Values without a mark were called inactive. Activity calls are given as the source filed them.

Some test systems named below: RPMI-8226 leukemia; OVCAR-8 ovarian; OVCAR-5 ovarian; OVCAR-4 ovarian; SK-OV-3 ovarian; IGROV1 ovarian; OVCAR-3 ovarian; NCI/ADR-RES ovarian; T-47D breast; BT-549 breast; MDA-MB-435 melanoma; SW-620 colon; MCF7 breast; HCT-116 colon; HCC-2998 colon; KM12 colon; HS 578T breast.
Holding throughout (assay): NCI-60 one-dose screen, 48 h (100 = growth as untreated, 0 = no growth, -100 = all killed)
What all share (details): 10 µM unless noted

With `O=c1[nH]ncc(Br)c1Br`, the growth in the assay with RPMI-8226 leukemia is 23.9%; in the assay on OVCAR-8 ovarian, 7.24% (active); in the assay on OVCAR-5 ovarian it was 115%; with OVCAR-4 ovarian it was -100% (active); with SK-OV-3 ovarian, 122%; in the assay with IGROV1 ovarian, 51.2%. Besides, the growth was -100% (active) in the assay with OVCAR-3 ovarian; 38.1% with NCI/ADR-RES ovarian; 46.3% with T-47D breast; 83.2% with BT-549 breast; 64.3% in the assay on MDA-MB-435 melanoma; -80.3% (active) in the assay on SW-620 colon. Further, the growth is 23% with MCF7 breast, 15.2% in the assay on HCT-116 colon, 54% with HCC-2998 colon and 45.8% in the assay with KM12 colon.

Take `O=[N+]([O-])c1ccc(/C=N\Nc2ccccc2)cc1`: the growth is 67.8% with RPMI-8226 leukemia; 61.8% in the assay on OVCAR-8 ovarian; 88% in the assay on OVCAR-5 ovarian; 101% with SK-OV-3 ovarian; 78% with IGROV1 ovarian; 82.5% in the assay on OVCAR-3 ovarian. Also, the growth was 63.1% in the assay with HS 578T breast; 60% in the assay with NCI/ADR-RES ovarian; 72.2% with T-47D breast; 68.9% in the assay on MDA-MB-435 melanoma; 79.9% with SW-620 colon; 75.1% in the assay on MCF7 breast. Besides, the growth in the assay on HCT-116 colon is 66.3%; in the assay with HCC-2998 colon it was 96.6%; with KM12 colon, 36.1%.

As for `Cc1ccc2[nH]cc(-c3nc(-c4cn(C)c5ncccc45)cs3)c2c1`, the growth is 62.7% in the assay with RPMI-8226 leukemia; 85.8% in the assay on OVCAR-8 ovarian; 108% with OVCAR-5 ovarian; 102% in the assay with SK-OV-3 ovarian; 108% in the assay with IGROV1 ovarian; 106% with OVCAR-3 ovarian. Moreover, the growth in the assay with HS 578T breast was 99%; in the assay with T-47D breast, 41.5%; in the assay with BT-549 breast, 82.9%; with MDA-MB-435 melanoma it was 79.3%; in the assay on SW-620 colon it was 109%; with MCF7 breast it was 55.1%. The growth in the assay with HCT-116 colon was 74.9%; with HCC-2998 colon it was 88.8%; in the assay on KM12 colon, 77.9%.

On to `N=C(N)c1ccc(S(N)(=O)=O)cc1`, for which the growth is 128% in the assay with RPMI-8226 leukemia; 100% in the assay with OVCAR-8 ovarian; 88.2% in the assay with OVCAR-5 ovarian; 102% in the assay on OVCAR-4 ovarian; 115% with SK-OV-3 ovarian; 110% in the assay on IGROV1 ovarian. The growth in the assay on OVCAR-3 ovarian is 113%; with NCI/ADR-RES ovarian it was 97.5%; in the assay on T-47D breast, 101%; in the assay with BT-549 breast, 94.2%; with MDA-MB-435 melanoma, 98.5%; with SW-620 colon, 105%. In addition, the growth in the assay on MCF7 breast was 99.4%; in the assay on HCT-116 colon, 93.9%; with HCC-2998 colon, 93.9%; in the assay on KM12 colon, 106%.

As to `CC(=O)N1N=C(c2ccc(C)cc2)CC1c1ccc(Oc2ccc(Br)cc2)cc1` (configuration not stated), the growth is 74.8% with RPMI-8226 leukemia; 85.2% in the assay with OVCAR-8 ovarian; 88.9% with OVCAR-5 ovarian; 74.6% with OVCAR-4 ovarian; 62.1% in the assay with SK-OV-3 ovarian; 66.7% in the assay on IGROV1 ovarian. The growth in the assay with OVCAR-3 ovarian is 88.3%; in the assay on HS 578T breast, 87.4%; with NCI/ADR-RES ovarian, 73.1%; with T-47D breast it was 60.6%; with BT-549 breast, 89.3%; with MDA-MB-435 melanoma it was 97.6%. Also, the growth is 87.3% in the assay on HCT-116 colon, 96.9% with HCC-2998 colon and 85.5% in the assay on KM12 colon.
